The record followed here is PubChem BioAssay (EPA / NIEHS).

A word on the AC50: it is the midpoint of the concentration-response curve, whichever way the signal moves.

Activity calls are given as the source filed them. How the source made its calls: active means hit-call score of the fitted dose curve at least 0.9, where 1 is the maximum; inactive means score below 0.9.

Assay [1] in a line: ATG_NFI_CIS: Attagene CIS-FACTORIAL HepG2 Assay for human Nuclear Factor I (NFI) (AID 2282989). The settings on record: HepG2 cis-regulatory reporter, NFI response element transcription; actives raise or lower the signal. A digest of the protocol:
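HepG2 cells transiently transfected with cis-element-driven multiplexed reporter transcription units, dosed for 24 h. Reporter mRNA quantified by RT-PCR, fluorescent labelling, HpaI digestion and capillary electrophoresis; bidirectional fit versus DMSO baseline.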

Assay [2] is described as follows: ATG_NF_kB_CIS: Attagene CIS-FACTORIAL HepG2 Assay for human Nuclear Factor Kappa B (NF-kB) (AID 2282991). As to conditions: HepG2 Attagene cis-factorial NF-kB reporter mRNA; actives raise or lower the signal. A digest of the protocol: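 Endpoint from a 52-component multiplexed HepG2 reporter panel: cis-regulated transcription units transiently transfected, 24 h dosing, reporter mRNA quantified by RT-PCR and capillary electrophoresis, scored as increase or decrease against DMSO.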

The nature of assay [3]: ATG_NRF2_ARE_CIS: Attagene CIS-FACTORIAL HepG2 Assay for human Nuclear Factor Erythroid 2 Related Factor 2 (NFR2) response to Antioxidant Response Elements (ARE) (AID 2282992).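 On AC50: reporter mRNA level measured by RT-PCR and capillary electrophoresis fluorescence.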 The settings on record: HepG2 Attagene ARE/NRF2 reporter, transcription factor activity; actives raise or lower the signal. A digest of the protocol:
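Transient MRTU transfection of HepG2; 24 h compound exposure; TriZol RNA, RT with oligo(dT), PCR, 6-FAM primer extension, HpaI cut, CE. Bidirectional fit vs DMSO.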

Assay [4] is described as follows: ATG_Oct_MLP_CIS: Attagene CIS-FACTORIAL HepG2 Assay for human Octamer-Binding Transcription Factor (Oct) (AID 2282993). The settings on record: HepG2 Attagene cis-factorial Oct reporter, mRNA; actives raise or lower the signal. A digest of the protocol:
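HepG2 cells transiently transfected with cis-promoter-driven multiplexed reporter transcription units, dosed for 24 h. Reporter mRNA quantified by RT-PCR, fluorescent labelling, HpaI digestion and capillary electrophoresis; bidirectional fits versus DMSO baseline.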

Assay [5] concerns the target Myc proto-oncogene protein (Homo sapiens) (UniProt P01106). Description: ATG_Myc_CIS: Attagene CIS-FACTORIAL HepG2 Assay for human Myelocytomatosis (Myc) Proto-Oncogene Transcription Factor (AID 2282990). As to conditions: HepG2, Attagene cis-reporter transcription factor activity; actives raise or lower the signal. A digest of the protocol: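 Read-out: fluorescent reporter mRNA fragments resolved by capillary electrophoresis after RT-PCR. Human HepG2 liver cells carried transfected cis-element reporter units and were dosed for 24 h. Gain or loss of signal fitted relative to DMSO baseline.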

For assay [6], the target named is Cellular tumor antigen p53 (Homo sapiens) (UniProt P04637). Description: ATG_p53_CIS: Attagene CIS-FACTORIAL HepG2 Assay for human p53 Transcription Factor (AID 2282994). As to conditions: HepG2 p53 cis-element reporter, Attagene mRNA; actives raise or lower the signal. A digest of the protocol: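 HepG2, transient MRTU transfection (cis promoter elements, endogenous TFs); 24 h dosing; RNA isolation, RT-PCR, 6-FAM primer extension, HpaI digest, CE fluorescence; bidirectional fit vs DMSO.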

Assay [7] is described as follows: BSK_3C_TissueFactor: BioMAP Diversity Plus: 3C Assay for Tissue Factor Biomarker Activity (AID 2282997). The settings on record: BioMAP 3C HUVEC, tissue factor biomarker readout; actives raise or lower the signal. A digest of the protocol:
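Primary human umbilical vein endothelial cells in the 3C system were exposed to test chemical for 24 h, then Tissue Factor measured by ELISA. Activity was fitted bidirectionally against DMSO as negative control and baseline.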

A short description of assay [8]: BSK_3C_uPAR: BioMAP Diversity Plus: 3C Assay for Urokinase-type plasminogen activator receptor (uPAR) Biomarker Activity (AID 2282998). As to conditions: BioMAP 3C HUVEC, uPAR biomarker ELISA; actives raise or lower the signal. A digest of the protocol: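 Human umbilical vein endothelial primary cells were exposed to test chemical for 24 h. Cell-surface uPAR was then quantified by ELISA, and responses were fitted bidirectionally against DMSO as negative control and baseline.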
In general terms: In an ELISA, binding on a coated surface is turned into a signal by an enzyme label.

Assay [9] can be described thus: BSK_3C_VCAM1: BioMAP Diversity Plus: 3C Assay for Vascular cell adhesion molecule 1 (VCAM1) Biomarker Activity (AID 2282999). The settings on record: BioMAP 3C HUVEC, VCAM1 ELISA, cytokine-stimulated; actives raise or lower the signal. A digest of the protocol:
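Human umbilical vein endothelial cells (3C system), biomarker read by ELISA 24 h after dosing; bidirectional fit against DMSO baseline. Cytotoxicity tracked by SRB total-protein staining in parallel cultures at biomarker time.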

Assay [10] is described as follows: BSK_4H_Eotaxin3: BioMAP Diversity Plus: 4H Assay for Eotaxin 3 Biomarker Activity (AID 2283000).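 On outcome: CCL26 protein level quantified by ELISA in parallel with SRB cytotoxicity check.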 As to conditions: primary human endothelial cells (HUVEC); actives raise or lower the signal. A digest of the protocol:
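HUVEC, 24 h post-dose, ELISA for Eotaxin-3/CCL26. Gain or loss of signal fitted bidirectionally vs DMSO baseline.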

Sequence of Myc proto-oncogene protein (Homo sapiens) (P01106 whole entry, looked up, the tested form may be a part): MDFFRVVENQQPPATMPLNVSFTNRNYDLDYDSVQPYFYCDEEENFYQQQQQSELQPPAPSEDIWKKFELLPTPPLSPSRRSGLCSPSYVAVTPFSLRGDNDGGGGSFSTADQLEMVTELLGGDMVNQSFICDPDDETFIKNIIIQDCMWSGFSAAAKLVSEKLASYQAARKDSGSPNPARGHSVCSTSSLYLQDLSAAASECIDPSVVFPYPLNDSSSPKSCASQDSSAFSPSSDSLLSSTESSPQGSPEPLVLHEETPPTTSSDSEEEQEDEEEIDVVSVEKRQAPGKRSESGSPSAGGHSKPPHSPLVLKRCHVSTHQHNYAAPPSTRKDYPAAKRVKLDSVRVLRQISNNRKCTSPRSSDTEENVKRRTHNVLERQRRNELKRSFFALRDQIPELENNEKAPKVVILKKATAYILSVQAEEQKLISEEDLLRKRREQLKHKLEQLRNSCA
Sequence of Cellular tumor antigen p53 (Homo sapiens) (P04637 whole entry, looked up): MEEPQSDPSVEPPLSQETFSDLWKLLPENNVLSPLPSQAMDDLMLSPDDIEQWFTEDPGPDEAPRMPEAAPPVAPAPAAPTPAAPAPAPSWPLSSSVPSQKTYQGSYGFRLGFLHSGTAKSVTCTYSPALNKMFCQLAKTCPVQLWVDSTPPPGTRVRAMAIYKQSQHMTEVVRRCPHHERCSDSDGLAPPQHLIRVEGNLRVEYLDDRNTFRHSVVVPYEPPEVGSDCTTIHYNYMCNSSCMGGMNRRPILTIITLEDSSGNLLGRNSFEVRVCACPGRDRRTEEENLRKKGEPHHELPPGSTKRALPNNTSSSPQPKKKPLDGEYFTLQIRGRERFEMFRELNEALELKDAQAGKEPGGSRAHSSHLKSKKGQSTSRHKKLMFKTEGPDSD

As to `OC1C(O)C(O)C(O)C(O)C1O` (configuration not stated), the call in [1], in [2], in assay [3] and in [4] was inactive.

`Nc1nc2ccc([N+](=O)[O-])cc2s1`: the call in assay [1], in [2] and in [4] was inactive. The AC50 in [3] was 56.5 µM (active).

Consider `CCN(CC)CCOC(=O)c1ccc(N)cc1`, for which the call in assay [1], in assay [5], in assay [3] and in assay [6] was inactive.

With `CC(=O)[C@H]1CC[C@H]2[C@@H]3CC=C4C[C@@H](O)CC[C@]4(C)[C@H]3CC[C@]12C`, the result in assay [1], in assay [5], in assay [4], in assay [7], in assay [8] and in [9] was inactive. Also, the outcome in assay [10] was inactive. The AC50 in assay [3] is 16.5 µM (active).

For `C=C(C)C1CCC(C)CC1O` (configuration not stated), the result in [1], in assay [5], in assay [4] and in assay [6] was inactive.

For the compound `CC(C)=CCCC(C)=CCCC(C)=CCO`, the compound was classed as inactive in assay [1], in assay [5] and in assay [4].

In the case of `OCCCCCO`, the compound was classed as inactive in [1], in assay [5] and in assay [6].

Take `CN1Cc2c(N)cccc2C(c2ccccc2)C1` (configuration not stated): the compound was called inactive in assay [1], in [5] and in assay [4].

Regarding `OC[C@H]1O[C@H](O[C@]2(CCl)O[C@H](CCl)[C@@H](O)[C@@H]2O)[C@H](O)[C@@H](O)[C@H]1Cl`, the compound was classed as inactive in assay [1], in [5], in assay [3], in assay [4], in assay [6] and in assay [7]. The result in assay [8], in assay [9] and in [10] was inactive.

`COC(=O)c1ccc(C)cc1`: the call in [1], in assay [5], in assay [3], in [4], in [6] and in [7] was inactive. In addition, the result in assay [8], in assay [9] and in [10] was inactive.

Turning to `CCCCCCCCCCCCCC(=O)O`, the compound was called inactive in [1], in assay [5], in assay [4] and in assay [6].

Turning to `O=C1OC2(c3cc(Br)c(O)c(Br)c3Oc3c2cc(Br)c(O)c3Br)c2c(Cl)c(Cl)c(Cl)c(Cl)c21`, the outcome in assay [1], in assay [5], in assay [4] and in [6] was inactive. For the same compound, the AC50 is 35.3 µM (active) in assay [3]; 4.1 µM (active) in [7]; 1.86 µM (active) in assay [8]; 4.58 µM (active) in assay [9]; 3.71 µM (active) in [10].

For `C=O`, the compound was classed as inactive in assay [1], in assay [2], in assay [3] and in assay [4].

Regarding `COc1ccc(NC(=O)CC(C)=O)cc1`, the result in assay [1], in [5], in assay [4] and in assay [6] was inactive.

As to `NCCNCCN`, the compound was called inactive in assay [1], in assay [5], in assay [3], in assay [4], in assay [7] and in assay [8]. Also, the result in assay [9] and in assay [10] was inactive.

For the compound `C=C(C)C(=O)O[C@H]1C[C@@H]2CC[C@@]1(C)C2(C)C`, the compound was classed as inactive in assay [1], in assay [2] and in assay [4]. Also, the AC50 in assay [3] was 72.1 µM (active); in [6], 145 µM (active); in assay [7], 12.2 µM (active); in assay [8] it was 13.5 µM (active); in assay [9], 26.6 µM (active); in assay [10], 9.05 µM (active).

Turning to `Cc1ccc2ccccc2n1`, the result in [1], in assay [2], in [3], in assay [4] and in assay [6] was inactive.

Turning to `CC(C)(C#N)c1cc(Cn2cncn2)cc(C(C)(C)C#N)c1`, the call in assay [1], in assay [2], in assay [3], in assay [4] and in assay [6] was inactive.

Turning to `O=C(O)CCCCC1CCSS1` (configuration not stated), the result in [1], in [2] and in [6] was inactive. In addition, the AC50 in [3] is 40 µM (active).

Turning to `Clc1sc(Cl)c(Cl)c1Cl`, the compound was classed as inactive in [1], in assay [3] and in [4].

In the case of `Sc1nc(S)nc(S)n1`, the call in assay [1], in assay [2], in [3], in [4] and in assay [6] was inactive.

As to `CCCCCC(CO)CCC` (configuration not stated), the outcome in [1] and in assay [6] was inactive.

As for `O=C1CCCCCCCCCCOCCCCO1`, the outcome in assay [1], in assay [4] and in assay [6] was inactive. Moreover, in assay [3], the AC50 was 167 µM (active).

In the case of `CC(C)(COC(=O)c1ccccc1)COC(=O)c1ccccc1`, the result in assay [1], in assay [3], in assay [4] and in assay [9] was inactive. Also, the AC50 is 11.4 µM (active) in [7], 34 µM (active) in assay [8] and 29.5 µM (active) in assay [10].

With `O=[N+]([O-])c1cc(C(F)(F)F)ccc1Cl`, the outcome in assay [1], in assay [4], in [6], in [7], in assay [8] and in assay [9] was inactive. In addition, the outcome in assay [10] was inactive. The AC50 in assay [3] is 50.9 µM (active).

Regarding `c1ccc2[nH]ccc2c1`, the compound was classed as inactive in [1], in assay [2], in assay [3], in assay [4] and in [6].
